Measurements from PubChem BioAssay.
Activity calls are given as the source filed them.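 Rule for the calls, unless noted: active = z-score of at least 1.8 in each of two replicates, scored against plate mean and spread of sample wells; inactive = the rest.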

Key:
[1] = sensitizers of A549 cells to miR-34 induction, primary screen, imaging, A549 dox-inducible miR-34, nuclei and caspase counts (AID 1347080;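 active = compounds whose cell count with miR-34 switched on is under 0.7 times the count with it off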; note: test concentration not given here); settings: A549 miR-34 inducible, Hoechst nuclei count, 48 h
[2] = survival rescue of mitochondrial mutant cells in low glucose, primary screen, MELAS cybrids, Rieske KO mouse fibroblasts, CellTiter-Glo (AID 1508586;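 active = mean z-score across replicates of 1.96 or higher in either the MELAS or the Rieske mutant cell line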;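 note: test concentration not given here; z relative to plate mean and SD of compound and empty wells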)
[3] = viability rescue of complex I mutant cybrids, primary screen, cell-based, galactose medium, ATP luminescence (AID 1645843); settings: complex I mutant cybrid cells, 72 h, stronger effect = higher value;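 note: positive z means more ATP and so rescue of galactose-driven cybrid death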
[4] = stronger effect = lower value, cell number ratio, induced over uninduced
[5] = measured here: relative caspase fold change +Dox/-Dox
[6] = measured here: total cells with miR-34 induction, stronger effect = lower value
[7] = measured here: total cells without miR-34 induction
[8] = MELAS cybrid survival, CellTiter-Glo 48 h, stronger effect = higher value
[9] = Rieske KO mouse fibroblast survival, CellTiter-Glo 72 h

| SMILES | fold change [1, 4] | fold change [1, 5] | cell count [1, 6] | cell count [1, 7] | z-score [2, 8] | z-score [2, 9] | z-score [3] |
| --- | --- | --- | --- | --- | --- | --- | --- |
| CN(CCc1ccccn1)C(=O)c1ccc2sc(N)nc2c1 | 0.88 (inactive) | 0.927 | 8380 | 9520 | 0.048 (inactive) | -0.377 | -0.435 (inactive) |
| COc1cc(N=C(N)N=C(N)N)cc(OC)c1 | 0.901 (inactive) | 0.269 | 8210 | 9120 | 0.825 (inactive) | -0.341 | 0.61 (inactive) |
| CN=C(NC)NCc1ccccc1 | 0.917 (inactive) | 0.571 | 9010 | 9830 | 0.186 (inactive) | -0.223 | 0.38 (inactive) |
| Cc1nsc(NC(=O)NCc2ccccc2-n2ccnc2C)n1 | 0.866 (inactive) | 1.23 | 9020 | 10400 | 0.0398 (inactive) | -0.281 | -0.575 (inactive) |
| CC(Nc1nc(N)nc2[nH]ncc12)c1ccc(Cl)cc1 (stereo unspecified) | 0.895 (inactive) | 1.28 | 7110 | 7940 | -0.461 (inactive) | -0.503 | -0.575 (inactive) |
| O=C(Nc1c[nH]c2ccccc12)c1cccnc1 | 0.884 (inactive) | 1.08 | 8140 | 9200 | -0.289 (inactive) | -0.312 | 1.14 (inactive) |
| Fc1ccccc1-c1cc(NCc2ccncc2)n2nccc2n1 | 1.06 (inactive) | 0.296 | 4240 | 4020 | -1.56 (inactive) | -0.13 | 0.425 (inactive) |
| C[C@H](NC(=O)c1cnc(-c2ccccc2)[nH]1)c1ccccc1 | 0.876 (inactive) | 2.24 | 7380 | 8420 | 0.341 (inactive) | -0.103 | -0.6 (inactive) |
| c1ccc2c(c1)OCC(CNc1ncnc3nc[nH]c13)O2 (stereo unspecified) | 0.786 (inactive) | 0.972 | 6310 | 8020 | -0.539 (inactive) | 0.778 | -0.485 (inactive) |
| CNc1ccnc(-c2cnn(CC(=O)Nc3cc(C)nn3C)c2)n1 | 0.867 (inactive) | 1.09 | 8660 | 9980 | -0.389 (inactive) | -1.16 | -0.515 (inactive) |
| CCCc1cn(CC2CCCN(C(=O)c3nc4ncccn4n3)C2)nn1 (stereo unspecified) | 0.866 (inactive) | 1.31 | 9000 | 10400 | -0.289 (inactive) | -0.243 | -0.51 (inactive) |
| CC(C)(C)Nc1nc(N)c(C(=O)c2ccccc2)s1 | 0.899 (inactive) | 0.5 | 6780 | 7540 | 3.13 (active) | 0.287 | 0.55 (inactive) |
| c1ccc(NCc2cccnc2)cc1 | 0.876 (inactive) | 1.56 | 8370 | 9560 | -0.153 (inactive) | -0.0248 | 0.545 (inactive) |
| O=C(Nc1ccc(I)cc1)NC1CCCCC1 | 0.864 (inactive) | 0.498 | 7960 | 9220 | 0.185 (inactive) | -0.338 | 1.05 (inactive) |
| CC(C)C(NC(=O)Cc1c[nH]c2ccccc12)C(=O)O (stereo unspecified) | 0.857 (inactive) | 0.806 | 8140 | 9500 | -1.19 (inactive) | -0.306 | 0.47 (inactive) |
| Cc1ccc(-c2noc([C@@]34CC[C@@](C)(C(=O)O3)C4(C)C)n2)cc1Cl | 0.896 (inactive) | 1.34 | 8140 | 9090 | -0.00199 (inactive) | -1.05 | -0.54 (inactive) |
| CCn1ncc(NC(=O)Cn2nc(C)c(-c3ccc(-n4cccn4)cc3)c2C)n1 | 0.87 (inactive) | 1.42 | 4370 | 5020 | -1.09 (inactive) | 1.3 | -0.54 (inactive) |
| CCc1ccc(CNC(=O)Nc2nc(C)n(C(C)C)n2)nc1 | 0.86 (inactive) | 1.49 | 7770 | 9030 | 0.0188 (inactive) | 0.8 | -0.525 (inactive) |
| CCc1nc(NC(=O)NC(c2ccccc2)c2ccccc2)nn1C | 0.893 (inactive) | 1.04 | 6610 | 7400 | -0.352 (inactive) | -0.694 | 1.48 (inactive) |
| Nc1nc(NCc2ccncc2)c2cn[nH]c2n1 | 0.931 (inactive) | 0.844 | 8290 | 8900 | -0.45 (inactive) | -0.366 | -0.535 (inactive) |
| Nc1[nH]c(=O)[nH]c(=O)c1N | 0.894 (inactive) | 0.315 | 8900 | 9960 | 0.368 (inactive) | 0.648 | 0.84 (inactive) |
| Cc1cc(-c2cccc3cccnc23)nc(N)n1 | 0.914 (inactive) | 1.55 | 9030 | 9880 | -0.012 (inactive) | -0.264 | -0.525 (inactive) |
| CCOc1ccccc1-c1ncnc2sc(C)c(C)c12 | 0.89 (inactive) | 1.57 | 6100 | 6860 | -0.535 (inactive) | 0.672 | 0.07 (inactive) |
